Source: PubChem
This excerpt belongs to a sample that is enriched for hits.
BL2 CD40 inh: inhibitors of CD40-induced NF-kB signaling, primary screen, BL2 cells, luciferase reporter, single point; CD40L-induced, 4 h; inhibition, % at 10 µM; 0.94% of 83,000 active;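 active = mean inhibition of at least 50% with a set share of replicates also reaching that level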
Large screens that a line does not name were inactive; ! = not active in a repeat; [ ] = dose if it differs, or a comment.

Cc1cnc(C(=O)OC(C)C(=O)Nc2ccc(Cl)cn2)cn1 (configuration not stated)	none
N#C[C@H]1[C@@H](c2ccccc2C2=CCCC2)[C@@H](CO)N1C(=O)NC1CCCC1	none
CC(C)NC(=O)Nc1ccc2c(c1)CC(=O)N(C)C[C@H](C)[C@@H](CN(C)S(C)(=O)=O)O2	none
CC(C)[C@@H]1COCn2nncc2CC[C@H](C)C(=O)N1	none
CCC(=O)N[C@@H]1CC[C@H](CC(=O)NCC2CC2)O[C@@H]1CO	none
C[C@@H]1CCCCO[C@@H](CN(C)Cc2ccc(C(F)(F)F)cc2)[C@@H](C)CN([C@@H](C)CO)C(=O)c2cc(NC(=O)Nc3cccc4ccccc34)ccc2O1	none
COC(=O)c1ccc(CSc2nnnn2C)o1	none
O=C(Nc1cccc(F)c1)N1CCCCN2[C@@H](CO)[C@H](c3ccc(C#Cc4cccnc4)cc3)[C@@H]2C1	none
O=S(=O)(NCCc1nc2ccccc2[nH]1)c1ccccc1	none
Cc1cccc(S(=O)(=O)N2C[C@@H]3[C@H](c4ccccc42)[C@@H](CO)N3C(=O)CC2CC2)c1	none
C/C=C/c1ccc([C@H]2[C@@H](CO)N3C(=O)CN(C(=O)Nc4cccc(OC)c4)C[C@@H]23)cc1	none
Cc1ccnc(NC(=O)c2ccc(OCC3CCCO3)cc2)c1 (configuration not stated)	BL2 CD40 inh 86.8
O=C(OCC(=O)N1CCN(c2ccccc2)CC1)c1ccccc1OC(F)F	none
O=C(Nc1ccccc1F)N1CCCCN2[C@H](C1)[C@@H](c1ccc(/C=C/c3ccccc3)cc1)[C@@H]2CO	none
COC(=O)c1ccc(CSc2nc3ccccc3c(=O)n2-c2ccccc2)o1	none
O=C(/C=C/c1ccc2c(c1)OCO2)c1ccccn1	none
C[C@@H]1CN(C)C(=O)c2cccnc2O[C@H]1CN(C)S(C)(=O)=O	BL2 CD40 inh 35.3
c1ccc(CN=C2NN=C(c3cc4ccccc4o3)CS2)cc1	none
c1ccc(N=Nc2ccc(C3=NCCO3)cc2)cc1	none
O=C(Nc1cc(F)ccc1F)N1CC(=O)N2[C@H](C1)[C@@H](c1ccc(/C=C/c3ccccc3)cc1)[C@@H]2CO	none
CC(=O)Nc1ccc2c(c1)C(=O)N(C)C[C@H](C)[C@@H](CN(C)C(C)=O)O2	none
COc1ccc2c3c([nH]c2c1)[C@@H](CO)N(C(=O)Nc1ccc(F)cc1)CC31CCN(C(=O)Cc2ccncc2)CC1	none
O=C(Nc1ccccc1)N1C[C@@H]2N[C@H](C1)[C@@H]2c1ccc(/C=C/c2ccccc2)cc1	none
O=C(C1CCOCC1)N1C[C@@H]2N[C@H](C1)C2c1ccc(/C=C/c2ccccc2)cc1 (some centres not stated)	none
O=C(OCC(=O)N1CCN(c2ccccc2)CC1)c1ccccc1NCCO	BL2 CD40 inh 35
O=S(=O)(CC(CN1CCCC1)N1CCCC1)c1ccc2ccccc2c1 (configuration not stated)	BL2 CD40 inh 51.7
C[C@H]1CN([C@@H](C)CO)C(=O)c2c(c3ccccc3n2C)-c2ccccc2CO[C@H]1CN(C)Cc1ccccc1C(F)(F)F	none
C[C@@H]1CN([C@@H](C)CO)C(=O)c2ccccc2-c2ccccc2CO[C@@H]1CN(C)C(=O)c1ccccc1	none
O=C(Nc1ccccc1F)N1CCCCN2[C@H](CO)[C@H](c3ccc(/C=C/c4ccccc4)cc3)[C@@H]2C1	none
C[C@@H]1CN([C@@H](C)CO)C(=O)c2c(c3ccccc3n2C)-c2ccccc2CO[C@H]1CN(C)Cc1ccc(O)cc1	none
c1csc(C2=NNC(=NC3CCCCC3)SC2)c1	none
CN(C)CCCNC(=O)C[C@H]1CC[C@@H]2[C@H](COC[C@H](O)CN2CC2CCCC2)O1	none
C[C@H]1CN([C@@H](C)CO)C(=O)c2ccccc2-c2ccccc2CO[C@@H]1CN(C)Cc1ccc(C(F)(F)F)cc1	none
N#C[C@H]1[C@H](c2ccc(-c3cccc(F)c3)cc2)[C@H](CO)N1C(=O)NC1CCCC1	BL2 CD40 inh 52[25 µM]
O=C(C1CCCC1)N1CC(=O)N2[C@@H](CO)[C@H](c3ccc(C#CCc4ccccc4)cc3)[C@@H]2C1	BL2 CD40 inh 93
CNC[C@H]1Oc2ncccc2C(=O)N(C)C[C@H]1C	none
COc1ccc2c3c([nH]c2c1)[C@H](CO)N(C(=O)Nc1ccc(F)cc1)CC31CCN(C(=O)c2ccccc2F)CC1	BL2 CD40 inh 60[25 µM]
C[C@@H]1CN([C@H](C)CO)C(=O)CCCn2cc(nn2)CO[C@@H]1CN(C)C(=O)Nc1ccc(C(F)(F)F)cc1	none
CC1CC(Nc2ccccc2)c2ccccc2N1C(=O)c1cccnc1 (configuration not stated)	none
CCC(=O)N1[C@H](CO)[C@@H](c2ccc(C3=CCCCC3)cc2)[C@@H]1CN(C)C(C)=O	none
OC(COc1ccc2ccccc2c1)CN1CCCC1 (configuration not stated)	none
CCCc1c(C(=O)OCC)[nH]c2c1C(=O)CCC2	none
C[C@@H]1CN(C)C(=O)Cc2cc(N(C)C)ccc2O[C@@H]1CN(C)S(C)(=O)=O	none
CC(C)NC(=O)N1C[C@H]2[C@@H](c3ccccc31)[C@@H](CO)N2C(=O)c1ccc(F)cc1	none
C[C@@H]1CN([C@H](C)CO)C(=O)c2c(c3ccccc3n2C)-c2ccccc2CO[C@@H]1CN(C)S(=O)(=O)c1ccc(F)cc1	none
N#C[C@H]1[C@@H](c2ccc(-c3cccc(F)c3)cc2)[C@H](CO)N1C(=O)NC1CCCC1	none
Cc1c(C(=O)OCCOc2ccccc2)[nH]c2c1C(=O)CCC2	BL2 CD40 inh 65.5
CC12C(=O)OC(=O)C1(C)C1CCC2O1 (configuration not stated)	BL2 CD40 inh 74[25 µM]
CCCC(=O)Nc1ccc2c(c1)C(=O)N(C)C[C@H](OC)[C@H](C)CN(Cc1ccc(F)cc1)[C@@H](C)CO2	none
COc1cc2c(cc1OC)C(=O)CCS2	none
COc1ccc([C@@H]2C/C=C\C[C@@H](c3ccc4c(c3)OCO4)NC(=O)[C@H](c3ccccc3)CC(=O)N2)c(OC)c1	none
CNC[C@@H]1Oc2c(NC(=O)NC(C)C)cccc2C(=O)N(C)C[C@@H]1C	none
CCc1cc2c(=O)c(-c3ccc4c(c3)OCCO4)coc2c(CN2CCCCC2C)c1O (configuration not stated)	BL2 CD40 inh 32.4
COc1ccc(C#Cc2ccc([C@@H]3[C@@H](CO)N4CCCCN(S(=O)(=O)c5cn(C)cn5)C[C@@H]34)cc2)cc1	none
O=C(C[C@H]1CC[C@@H]2NC[C@@H](O)COC[C@H]2O1)NCCc1ccncc1	none
O=C1C[C@H](c2ccccc2)C(=O)N[C@H](c2ccccc2)C/C=C\C[C@H](c2ccccc2)N1	none
C[C@@H]1CN(C)C(=O)c2ccccc2O[C@@H]1CN(C)S(C)(=O)=O	none
CCC(=O)NC(c1ccccc1OC)c1ccc2cccnc2c1O (configuration not stated)	BL2 CD40 inh 88
C[C@@H]1CCn2cc(nn2)COC[C@H](Cc2ccccc2)NC1=O	none
C[C@@H]1CN([C@H](C)CO)C(=O)c2c(c3ccccc3n2C)-c2ccccc2CO[C@H]1CN(C)C(=O)[C@H]1CCCN1C	none
Cc1ccnc(NC(=O)c2ccc3c(c2)C(=O)N(CC2CCCO2)C3=O)c1 (configuration not stated)	none
O=C(C[C@H]1C[C@@H]2c3cc(NC(=O)NC4CCCCC4)ccc3O[C@@H]2[C@@H](CO)O1)NC1CCCC1	none
CC(C)NC(=O)N1[C@H](CO)[C@@H](c2ccccc2)[C@H]1CNC(=O)CN(C)C	none
COC(=O)c1ccc(CSc2cc(C)c3cc(C)cc(C)c3n2)o1	BL2 CD40 inh 54.9
N#Cc1cccc(-c2ccc([C@@H]3[C@@H](CO)N4CCCCN(C(=O)Nc5cccc(F)c5)C[C@H]34)cc2)c1	none
